Data: PubChem BioAssay AID686971 (National Center for Advancing Translational Sciences (NCATS), 2013)
In all, about 360,000 compounds went through this assay and about 7,500 (2.1%) were called active. Another 8% or so got no clear call; they are omitted. Shown is part of a subset that was picked to be rich in actives. Values without a mark were called inactive. The call rests on the fitted dose curve; in most records, active means well fitted cell-killing curve with a large enough effect; inconclusive means small, poorly fitted or top-dose-only effect, or effect the other way, or another doubt; inactive means no such curve, though single readings can be large or run the other way.

Assay: qHTS for induction of synthetic lethality in tumor cells producing 2HG: qHTS for the HT-1080-IDH1KD cell line;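 on activity, negative = toxicity: 0% = DMSO wells and -100% = cell-free medium wells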
Conditions: HT-1080 IDH1 knockdown viability, ATP luminescence, 48 h; series mostly up to 46.1 µM; activity, negative = toxicity: at the top concentration
How it was run: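 After a 2 h attachment period, IDH1KD HT-1080 cells took pin-transferred compound for 48 h at 37 °C; ATP-based luminescence after 10 min room-temperature reagent incubation reported viability.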
Potency means the concentration at half of the fitted maximal effect.

Compound	Potency	activity, negative = toxicity [%]
CCn1cc(CN2CCC(n3nccc3NC(=O)CCCc3ccccc3)CC2)c(C)n1		-0.78
CSCCC(C(=O)NC(C)(C)C)n1c(-c2ccccc2)nc2ccccc21 (configuration not stated)		1.83
COCCCN1C(=O)C(CC(=O)NCc2cccs2)CC(C(=O)N2CCOCC2)=C1C (configuration not stated)		1.42
Cc1ccc(S(=O)(=O)N2CC3C(=O)C[C@@H](c4ccccc4Cl)N(S(=O)(=O)c4ccc(C)cc4)C3CC2c2ccccc2)cc1 (some centres not stated)		6.47
COc1cc(/C=N/NC(=O)Nc2ccccc2)ccc1OCCOc1ccccc1C	7.08 µM (active)	
COc1cc(C(=O)OCCCN2CCOCC2)cc(OC)c1OC		6.61
Cc1ccccc1S(=O)(=O)NC(=O)C1(C)CCN1C(=O)C1(c2ccccc2)CCCC1 (configuration not stated)		0.534
O=C(OCc1ccccc1)N1CCC2CC1c1ccc(-c3ccc4c(c3)OCO4)cc12 (configuration not stated)		3.84
CC1(C(=O)NCc2ccc3c(c2)OCO3)CCN1CCc1ccccc1 (configuration not stated)		0
COC(=O)C1(C(=O)OC)C[C@H](c2ccccc2)N(Cc2ccccc2OC)[C@@H]1c1ccccc1		-10.5
CN(Cc1ccccc1)C(=O)[C@@H]1CCCN1C(=O)[C@@H]1CCCN1C(=O)c1c(F)cccc1F		2.52
CCCCC(=O)NC(c1ccc(OC)c(OC)c1)c1ccc2cccnc2c1O (configuration not stated)	2.91 µM (active)	
Cc1ccc(C)c(NC(=S)NNC(=O)c2csc(C)c2)c1		10.6
O=C(Nc1ccc(Br)cn1)c1ccc([N+](=O)[O-])cc1Cl		-0.286
CC1(C(=O)O)CCCN(C(=O)/C=C/c2ccccc2)C1 (configuration not stated)		16.9
CCC(C(=O)Nc1c(C)cccc1C)n1c(-c2cc(C)cs2)nc2ccccc21 (configuration not stated)		-20.4
O=C(Nc1ccc2c(c1)OCCO2)C(C1CC1)N1CCC(Cc2ccccc2)CC1 (configuration not stated)		-22
O=C(Nc1cccc(C(=O)O)c1)/C(=C\c1ccccc1)NC(=O)c1ccc(Br)o1		2.12
CCOc1ccc(NC(=O)c2cc(C)nc3ccccc23)cc1		15.6
COc1cc(C=NC2CCCCC2)ccc1O		0.126
Cc1ccc([C@H]2C[C@H](O)[C@@H](n3cc(COC(=O)c4ccccc4)nn3)CN2C(=O)C2CCCCC2)cc1		-10.7
CNc1cncc(-c2ccc(NS(C)(=O)=O)cc2)n1	5.8 µM (active)	
CC(=O)Nc1ccc(Nc2c3ccccc3nc3ccccc23)cc1	14.6 µM (active)	
Cc1ccc(CNC(=O)CCNC(=O)Cn2ccc3ccccc3c2=O)cc1		-10.7
CC1CN(C(=O)c2cccc(NS(=O)(=O)c3ccc(Br)cc3)c2)CC(C)O1 (configuration not stated)		-2.09
CCOC(=O)c1ccc(NC(=O)c2cccnc2)cc1	14.6 µM (active)	
COc1ccc(C2Nc3ccc(NC(=O)COC(C)=O)cc3C(=O)N2Cc2ccccc2)cc1COc1ccc(NC(C)=O)cc1 (configuration not stated)		-21.2
